Screening results: PubChem BioAssay, National Center for Advancing Translational Sciences (NCATS)
In the library only some 21% were active in any assay of this set; here they are far more common.
ClpP mod: qHTS Assay for Activators of ClpP | ATP-dependent Clp protease proteolytic subunit (Bacillus subtilis (strain 168)), P80244 | purified B. subtilis ClpP, FRET peptide cleavage, 20 min | Potency, µM (series often up to 57.5 µM), without a hit: top-dose activity change, negative = active | 340,000 tested, 1.9% active | AID 651965, 2013; active means well fitted falling curve with a large enough effect; inconclusive means small, poorly fitted or top-dose-only effect; inactive means no such curve, though single readings can be large or run the other way; further: potency means the concentration at half of the fitted maximal effect; the source files actives as falling curves though it sought activators and does not explain the sign; nearly all actives have a fitted effect of over 65% in size
Target sequence (P80244 whole entry, looked up): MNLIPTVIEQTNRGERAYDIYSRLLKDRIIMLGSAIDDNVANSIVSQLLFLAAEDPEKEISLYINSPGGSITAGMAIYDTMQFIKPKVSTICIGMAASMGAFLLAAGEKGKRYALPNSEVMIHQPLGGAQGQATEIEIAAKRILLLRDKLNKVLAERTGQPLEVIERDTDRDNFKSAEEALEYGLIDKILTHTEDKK
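Buffer: 100 mM Tris/HCl pH8, 100 mM KCl, 0.05% low protease BSA, 2.5% glycerol, 0.01% Tween-20. ClpP 10 microg/mL final; 20 min RT; delta FRET normalized to ADEP and DMSO controls.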
DT40 TDP1 no CPT: qHTS for Inhibitors of human tyrosyl-DNA phosphodiesterase 1 (TDP1): qHTS in cells in absence of CPT | AID 686978, 2013 | Potency, µM (titrated, usually from 46.2 µM), for inactives: at the top dose activity change, negative = growth inhibition, hits mostly inhibitors | DT40 Tdp1-/- hTDP1 cells, no CPT, ATP luminescence, 48 h | 420,000 tested, 15% active; further: potency means the concentration at half of the fitted maximal effect; on the % scale 0 is the no-effect control and ±100 the full control effect; nearly all actives have a fitted effect of over 55% in size
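Camptothecin absent (DMSO only). Human TDP1-complemented DT40 knockout cells, 400 cells/well, 37 °C for minimum 48 hr; ATP measured via CellTiter-Glo, 30 min dark incubation, luminescence.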
DRD3 agonist: qHTS of D3 Dopamine Receptor Agonist: qHTS; D(3) dopamine receptor (Homo sapiens), P35462; D3R DiscoveRx beta-arrestin cells, luminescence, 90 min; max activation, %; 410,000 tested, 0.58% active; AID 652048, 2013; in the data active means max activation above about 30%; further: 0% is about no effect
Target sequence (P35462 whole entry, looked up): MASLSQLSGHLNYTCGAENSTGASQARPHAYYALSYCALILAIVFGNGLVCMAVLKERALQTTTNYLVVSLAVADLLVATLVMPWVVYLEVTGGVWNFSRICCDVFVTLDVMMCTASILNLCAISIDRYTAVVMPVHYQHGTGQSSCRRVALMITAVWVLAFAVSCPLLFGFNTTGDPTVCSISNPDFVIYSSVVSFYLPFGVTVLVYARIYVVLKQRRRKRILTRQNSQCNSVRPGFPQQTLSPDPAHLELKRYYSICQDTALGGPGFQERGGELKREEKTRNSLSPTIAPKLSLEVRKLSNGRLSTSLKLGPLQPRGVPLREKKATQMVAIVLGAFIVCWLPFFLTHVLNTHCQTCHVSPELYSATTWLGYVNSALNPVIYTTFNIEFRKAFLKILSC
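Agonist-mode cell screen: cells plated at 1500/well and incubated overnight at 37 °C, then exposed to library compounds for 90 min at 37 °C. Detection reagent was added for 30–60 min at room temperature, and luminescence was read.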
IL1B secr inh: qHTS for Inhibitors of Inflammasome Signaling: IL-1-beta AlphaLISA Primary Screen. THP-1 LPS/ATP IL-1B secretion, AlphaLISA, 16 h; active compounds read low. AID 743279, 2014. 360,000 tested, 4.7% active. activity change, % at 57.5 µM; in the data active means activity change below about -50%; inconclusive means mostly about -30% to -49%; further: on the % scale 0 is the no-effect control and ±100 the full control effect
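Secreted IL-1B measured by AlphaLISA bead assay after 16 h compound exposure of THP-1 cells; compounds (final up to 57.5 uM) added 1 h before LPS (250 ng/mL) and ATP (1.25 mM) stimulation; lower signal means less secretion.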
TDP1 cell CPT: qHTS for Inhibitors of human tyrosyl-DNA phosphodiesterase 1 (TDP1): qHTS in cells in presence of CPT; AID 686979, 2013; 420,000 tested, 12% active; Potency, µM (titrated, usually from 46.2 µM), for inactives: at the highest dose activity change, negative = growth inhibition, usual class: inhibitors; chicken DT40 Tdp1-/-;hTDP1 cells + 20 nM CPT, ATP luminescence, 48 h; further: potency means the concentration at half of the fitted maximal effect; on the % scale 0 is the no-effect control and ±100 the full control effect; nearly all actives have a fitted effect of over 55% in size
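Chicken DT40 Tdp1-/- cells complemented with human TDP1, 400 cells/well, exposed to compounds plus 20 nM camptothecin for at least 48 h at 37 C; viability read as ATP content by CellTiter-Glo luminescence.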
D3 antag: qHTS of D3 Dopamine Receptor Antagonist: qHTS; D(3) dopamine receptor (Homo sapiens), P35462; D3R cells, DiscoveRx beta-arrestin luminescence, antagonist mode; active compounds read low; max response, negative = inhibition, %; 360,000 tested, 2.5% active; AID 652054, 2013; in the data active means max response below about -50%; inconclusive means no clear call, values can overlap the other calls; further: on the % scale 0 is the no-effect control and ±100 the full control effect
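Cells plated overnight at 1500 cells/well, then exposed to library compounds with dopamine controls for 90 minutes at 37 degrees C. DiscoveRx reagent added for 30–60 minutes at room temperature; luminescence read, quantitative HTS format.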
* = called active by the depositor; u = inconclusive; x = no result given. Unless noted, the call rests on the fitted dose curve; in most records, active means well fitted inhibition curve with a large enough effect; inconclusive means small, poorly fitted or top-dose-only effect; inactive means flat fitted curve, though single readings scatter.

SMILES	ClpP mod	DT40 TDP1 no CPT	DRD3 agonist	IL1B secr inh	TDP1 cell CPT	D3 antag
CSc1ccccc1NS(=O)(=O)c1ccccc1	3.6%	-11.3%	0.8	-4.0	-2.6%	4.4
O=C(CNC(=O)c1ccncc1)N/N=C/c1ccc(O)cc1O	-3.3%	18.4µM*	3.7	5.6	u	9.4
COc1ccc(OCC(=O)NCc2ccc3c(c2)CCN3C(=O)c2ccccc2)cc1	-0.4%	13µM*	-6.7	x	14.6µM*	x
CCc1ccc(C(=O)c2cn(CC(=O)Nc3ccc(OC)c(Cl)c3)c3nc(C)ccc3c2=O)cc1	3.6%	u	-18.7	x	-21.6%	x
O=C(C[n+]1cccc2ccccc21)c1ccccc1	-11.6%	-16.7%	3.2	-13.2	-2.4%	17.3
O=C(NCc1ccccc1)c1cc(C2CCCN(S(=O)(=O)c3cccc4cccnc34)C2)on1 (centres undefined)	2.0%	u	1.5	14.7	u	-7.0
Cc1ccc(Cl)c(OCC(=O)Nc2ccccc2N2CCCCC2)c1	-12.3%	u	15.5	16.9	u	-16.4
Cc1ccn2cc(-c3cccc(NC(=O)c4cccs4)c3)nc2c1	1.6%	20.6µM*	-7.8	-98.8*	u	1.3
O=C(CCOc1ccccc1F)N1CCN(c2ccccc2O)CC1	x	16.4µM*	12.6	13.7	u	23.6
O=C(CC1CCCC1)N1CCN(S(=O)(=O)c2ccccc2)CC1	0.0%	-11.9%	-2.8	4.9	-6.0%	-6.1
CC(=O)c1cccc(Nc2c3c(nc4ccccc24)CCC3)c1	-1.9%	2.06µM*	-6.4	68.5	2.06µM*	2.4
CCCCC1CCC(C(=O)N2CC(=O)Nc3ccc(C)cc3C2c2ccc(F)cc2)CC1 (centres undefined)	-25.9%	u	-0.8	x	9.2µM*	x
Cc1ccccc1NC(=O)c1cccc2nc3ccccc3nc12	-0.9%	23.1µM*	3.6	-17.9	u	3.4
CCOC(=O)C1CCCCN1Cc1cccc(OC)c1OC (centres undefined)	0.0%	-14.5%	-8.9	-5.4	-3.0%	-107.5*
O=C1CN(S(=O)(=O)c2cccc(Cl)c2Cl)CCN1	0.2%	4.8%	3.2	7.7	11.8%	11.1
CCOC(=O)c1ccccc1NC(=O)c1ccc(Cl)c(S(=O)(=O)N2CCOCC2)c1	u	16.4µM*	5.6	-20.9	u	10.5
Cc1nn(Cc2ccccc2Cl)c(C)c1NC(=O)c1ccn(C)n1	-4.1%	11.6µM*	-0.4	9.6	8.2µM*	-7.2
CC1(C(=O)NS(=O)(=O)c2ccccc2)CCN1C(=O)COc1ccc(Cl)cc1 (centres undefined)	1.1%	-2.3%	-5.7	-1.3	-6.2%	-14.1
Cc1ccc2nc(-c3ccc(SCC(=O)N4CCc5ccccc54)nc3)[nH]c2c1	u	13µM*	2.4	20.8	u	63.7
Cc1cc(=O)n2c3ccccc3n(CC(O)CN3CCN(Cc4ccccc4)CC3)c2c1C#N (centres undefined)	3.6%	11.6µM*	-22.9	-18.1	11.6µM*	-19.1
Cc1ccc(/C=N/Nc2ccc3ccccc3n2)o1	x	4.11µM*	-4.1	-107.3*	2.31µM*	-15.9
CN1CCc2nc(SCC(=O)Nc3cccc(F)c3)c(C#N)c(-c3cccs3)c2C1	-1.0%	u	-27.1	0.0	u	-50.3*
COc1cccc(NC(=O)COC(=O)c2c(C)nn(-c3ccccc3)c2C)c1	-2.2%	-23.6%	1.9	-56.3*	u	-5.7
O=c1cc[nH]c2ccc(Cl)cc12	-8.0%	-16.7%	-3.7	23.3	-14.9%	9.0
O=C(c1ccc2c(c1)CCC2)N1CCN(Cc2c(F)cccc2Cl)CC1	-4.0%	u	3.0	-4.9	u	-5.7
SMILES	ClpP mod	DT40 TDP1 no CPT	DRD3 agonist	IL1B secr inh	TDP1 cell CPT	D3 antag
Cc1ncsc1CCSc1nc2ccccc2c(=O)n1C	-2.9%	23.1µM*	13.7	-11.3	u	-22.4
O=C(NCCC1CCCCN1S(=O)(=O)c1ccc(F)cc1)C(=O)NCCN1CCOCC1 (centres undefined)	-0.9%	3.8%	2.3	-3.6	0.8%	13.6
O=C(O)/C=C/C(=O)Nc1ccc(N2CCOCC2)nc1N1CCOCC1	x	23.1µM*	6.7	-6.8	20.6µM*	-9.8
COc1ccc(C#Cc2ccc(C3=CC(=O)CC(C)(C)C3=O)cc2)cc1	3.0%	16.4µM*	5.3	-8.7	u	5.2
Cc1ccccc1-n1nnnc1SCC(=O)NCC1CCCO1 (centres undefined)	-0.7%	-6.8%	-1.2	2.0	-0.7%	-16.0
O=C(NC1CC(=O)N(c2ccc3c(c2)OCCO3)C1)c1c(F)cccc1Cl (centres undefined)	-2.0%	0.5%	3.1	x	6.0%	x
COCCN(CC(=O)Nc1cccc(C)c1C)C(=O)C1CCN(S(=O)(=O)c2ccccc2)CC1	-1.4%	-5.7%	3.2	7.1	u	-7.3
O=C1[C@H]2[C@@H](c3ccc(C(F)(F)F)cc3)N[C@]3(CCCN(Cc4ccco4)C3=O)[C@H]2C(=O)N1Cc1ccccc1	1.6%	-4.5%	7.1	28.6	-3.4%	33.1
COc1ccc(-c2ccc(C(=O)NCc3ccncc3)c3occc23)c(C)c1	5.5%	1.84µM*	-6.8	-28.9	2.06µM*	0.0
Cc1ccc(NC(=S)N(Cc2cccs2)Cc2cc3cc(C)ccc3[nH]c2=O)cc1	-3.9%	u	-1.6	-8.1	u	-24.0
O=C(CC1C(=O)NCCN1Cc1c(F)cccc1Cl)NCCCn1cccn1 (centres undefined)	-2.6%	1.0%	-0.7	-3.2	-4.2%	10.7
Cc1ccc(C)c(S(=O)(=O)N2CCN(c3nc(CN4CCOCC4)nc4sc(C)c(C)c34)CC2)c1	-2.4%	18.4µM*	-14.3	-28.3	u	-19.4
CC(CNC(=O)c1ccc(OC2CCN(Cc3ccccn3)CC2)cc1)Oc1cccnc1 (centres undefined)	3.3%	u	0.5	-2.7	-14.0%	-7.5
Cc1c(NC(=O)COC(=O)c2ccc[nH]c2=O)c(=O)n(-c2ccccc2)n1C	17.8µM*	-13.7%	-4.4	2.2	2.7%	-3.6
Cc1ccc(-c2csc(Nc3ccc(S(N)(=O)=O)cc3)n2)o1	x	u	-6.9	-18.8	-15.2%	0.4
O=C(/C=C/c1ccc(OC(F)F)cc1)OCC(=O)N1CCC(c2ccccc2)=N1	-14.6%	u	2.3	5.4	u	-0.9
